This passage reports growth results from PubChem BioAssay (NCI).

Each structure is given as a SMILES string. About 83,000 compounds went through this panel and 20% of them were active in at least one assay; those are over-represented in the sample as a whole.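 Step 1: grow cells in 96-well plates. Step 2: add test compound at a single concentration. Step 3: incubate 48 h. Step 4: record percent growth.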 A number with no mark means an inactive call. Activity calls are given as the source filed them.

This test concerns OVCAR-4 ovarian. Briefly: NCI-60 one-dose screen, 48 h (100 = growth as untreated, 0 = no growth, -100 = all killed). To be noted: 10 µM unless noted. How it is done: Growth inhibition of the OVCAR-4 human tumor cell line is measured as a screen for anti-cancer activity. Cells are grown in 96 well plates and exposed to the test compound for 48 hours. Compounds are tested at a single concentration, which is 10^-5 M for most compounds. The reported endpoint is percent growth (GI% or GIPRCNT), where numbers from 0 - 100% represent growth inhibition, and numbers from -100% - 0 represent cell death. For example, a value of 40 represents 60% growth inhibition. A value of 0 means no net growth occurred over the course of the experiment. A value of -40 indicates 40% of cells at the beginning of the experiment died by the end of the experiment. A value of -100 means all cells are dead at the end of the experiment.
NCI-60 Human Tumor Cell Lines Screen was performed using the standard one-dose NCI protocol, which is described in more detail at https://dtp.cancer.gov/discovery_development/nci-60/default.htm.
Compounds with GIPRCNT values below 10 were considered active. Activity score was based on GIPRCNT using the following formula: […]
Score is 0 for GIPRCNT values of 100 or above, 50 for GIPRCNT values of 0, and 100 for GIPRCNT values of -100.
On to `COc1ccc(C(=O)N2NC(=O)/C(=C/c3ccccc3F)N=C2c2ccccc2)cc1`, for which the growth is 106%. For `COC(=O)c1cc(=O)nc(N/N=C/c2ccco2)s1`, the growth was 96.7%.

`C=C1CCC2C3(C)COC(c4c(OC)cccc4OC)OC3CCC2(C)C1C/C=C1/C(=O)OCC1O` (stereo not given): the growth was 41.3%.

On to `COc1cc2c(cc1OCCCN1CCN(CCCn3c4ccccc4c4ccccc43)CC1)N=C[C@@H]1CCCN1C2=O`, for which the growth was -39.5% (active). The result for `C=CCn1cc(-c2nc3ccccc3s2)c2cc(-c3ccc4c5c(cccc35)C(=O)N(CCN3CCNCC3)C4=O)ccc21` reads 88.5%; that for `COc1cc(-c2nn(-c3cccc(NC(=O)Nc4ccc(Cl)c(Cl)c4)c3)cc2-c2ccncc2)ccc1Cl`, 19.8%. For the molecule `Cn1c(=O)c2[nH]c(C3CC=CCC3)nc2n(C)c1=O` (stereo not given), the growth is 111%. The result for `NC(=S)N/N=C1\CCCC(C(F)(F)F)C1` (stereo not given) reads 97.7%. With `Cc1ccc(S(=O)(=O)n2cc(C(=O)C(=O)N3CCOCC3)c3ccccc32)cc1`, the growth is 89.1%.

As for `CCCCCCCCCCCC(=O)NCCC[N+](C)(C)CC(=O)[O-]`, the growth is 97.7%.

Take `COc1cc(-c2nn(-c3cccc(NC(=O)c4ccc(Cl)c(C(F)(F)F)c4)c3)cc2-c2ccncc2)ccc1Cl`: the growth is 66%. For `COc1cc(C2CC(c3ccc4c(c3)OCO4)=NN2C(C)=O)cc(OC)c1OC` (stereo not given) the value was 54.5%; for `O=C(Oc1ccccc1[N+](=O)[O-])C1CCCN1C(=O)OCc1ccccc1` (stereo not given), 103%; for `O=C1/C(=C/c2ccccc2)CN(C(=O)CCN2CCC(=NO)CC2)C/C1=C\c1ccccc1`, 15.3%. Consider `O=[N+]([O-])c1cccc(-c2nc3sccn3c2-c2ccnc(NCCCNS(=O)(=O)c3ccc(C(F)(F)F)cc3)n2)c1`, for which the growth is 15.2%. For `CC(C)CC1NC(C)(C)CO1` (stereo not given) the value was 111%; for `Clc1cc2c(nn1)Nc1ccccc1S2`, 95.3%; for `COc1ccc2c(c1)NC1=C(C(=O)OC1)C2c1cc(OC)c2c(c1)OCO2` (stereo not given), 46%. The result for `COc1ccc(NC(=O)CSc2nc(-c3ccc(OC)c(OC)c3)cc(-c3cc(OC)c(OC)c(OC)c3)n2)cc1` reads 106%; that for `O=C(O)c1nc(-c2ccccc2)oc1N1CCOCC1`, 108%.

`COc1ccc(NC(=O)c2cc(OC)c(OC)c(OC)c2)cc1O`: the growth was 57.4%. The result for `O=C(Nc1ccncc1)C(=O)c1cn(S(=O)(=O)c2ccc(Cl)cc2)c2ccccc12` reads 49%. The result for `CCOC(=O)c1cn2c3c(cc(C)cc3c1=O)C(=O)/C(=C/c1ccccc1)C2` reads 88.1%; that for `Cc1ccc2ccccc2c1C[n+]1ccccc1`, 91.5%; that for `CN(C)CCCC(C#N)c1ccccc1` (stereo not given), 113%. With `COc1cc(-c2nn(-c3cccc(NC(=O)Nc4cc(C(F)(F)F)cc(C(F)(F)F)c4)c3)cc2-c2ccncc2)ccc1Cl`, the growth is 17.2%. As for `CCOC(=O)c1ccc(NC(=O)N2CC(C)OC(C)C2)cc1` (stereo not given), the growth was 96.8%. As for `COc1ccc(/C=N\NC(=O)CN2CCN(c3cc4c(cc3F)c(=O)c(C(=O)N/N=C/c3ccc(OC)c(OC)c3)cn4C3CC3)CC2)cc1OC`, the growth was -2.98% (active). `O=C(NNC(=O)N1c2ccccc2C=Cc2ccccc21)c1ccccc1`: the growth is 103%. Consider `CCCCCCCCCCCCNC(=O)[C@H]1CSC(c2cc3ccccc3s2)N1` (stereo not given in full), for which the growth is -68.5% (active). The result for `COc1ccc(-c2nc3sccn3c2/C=C/C(=O)c2cc(F)cc(F)c2)cc1` reads 66.2%; that for `COc1cc(/C(C#N)=C/c2ccc3c(c2OC)OCO3)cc2c1OCO2`, 56.3%; that for `O=C(Nc1cccc(-n2cc(-c3ccncc3)c(-c3ccc(Cl)c(O)c3)n2)c1)Nc1ccc(Cl)c(C(F)(F)F)c1`, -3.42% (active). For `O=C1c2c(Cl)c(Cl)c(Cl)c(Cl)c2C(=O)C2(Cl)CC=CCC12Cl` (stereo not given), the growth is -59.1% (active). For the molecule `O=C(O)/C=C/C(=O)c1ccc(Cl)cc1`, the growth was 116%. Turning to `Cc1ccc(S(=O)(=O)NCCNc2nccc(-c3c(-c4cccc(N)c4)nc4sccn34)n2)cc1`, the growth was 58.8%.

For the molecule `CCCC(=O)Oc1ccc(/C(=C(\C)c2ccccc2)c2ccc(OCCN(CC)CC)cc2)cc1`, the growth was 86.6%. The result for `COc1ccc2c(c1)[nH]c(=O)c1c3cc(OC)ccc3cn21` reads 46.1%; that for `COc1ccc(C(=O)NC(=O)Nc2cc3c(cc2F)/C(=C/c2[nH]c(C)c(CCC(=O)O)c2C)C(=O)N3)c(F)c1`, 80.3%; that for `Cc1ccc(S(=O)(=O)/C(=C\c2ccc(Cl)cc2)C(=O)c2ccccc2)cc1`, 107%.
